The results in this text go back to PubChem BioAssay (NCI).

Some test systems named below: SR leukemia; RPMI-8226 leukemia; OVCAR-8 ovarian; OVCAR-5 ovarian; OVCAR-4 ovarian; SK-OV-3 ovarian; IGROV1 ovarian; OVCAR-3 ovarian; HS 578T breast; NCI/ADR-RES ovarian; T-47D breast; BT-549 breast; MDA-MB-435 melanoma; SW-620 colon; MCF7 breast; HCT-116 colon; HCC-2998 colon; KM12 colon.
Common to all, as to assay: NCI-60 one-dose screen, 48 h (100 = growth as untreated, 0 = no growth, -100 = all killed)
Conditions in all cases: 10 µM unless noted

SMILES strings stand for the structures. This is part of a sample that, as a whole, favours compounds with a hit. Of some 83,000 tested, about 20% had one in any assay.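 Negative percent growth values reflect cell death: -40 means 40% of the cells present at the start died, and -100 means all died.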 Values without a mark were called inactive. Active and inactive are the calls of the source. Rule for the calls: active = growth percent below 10; inactive = the rest.

In the case of `O=C(COc1ccc(/C=C2\SC(=O)NC2=O)cc1)Nc1ccc(C(=O)/C=C/c2cc3ccccc3nc2Cl)cc1`, the growth was 31.3% with SR leukemia; -25.8% (active) in the experiment on RPMI-8226 leukemia; 76.4% in the experiment on OVCAR-8 ovarian; 110% in the experiment with OVCAR-5 ovarian; 42.2% in the experiment on OVCAR-4 ovarian; 108% in the experiment on SK-OV-3 ovarian. Besides, the growth in the experiment on IGROV1 ovarian was 71.4%; in the experiment with OVCAR-3 ovarian, 85.5%; in the experiment with HS 578T breast, 78.8%; with NCI/ADR-RES ovarian it was 92.6%; in the experiment with T-47D breast it was 54.7%; in the experiment with BT-549 breast, 67.7%. Further, the growth in the experiment on MDA-MB-435 melanoma was 13.6%; in the experiment on SW-620 colon it was 88.7%; with MCF7 breast, -4.07% (active); in the experiment on HCT-116 colon, -57.2% (active); with HCC-2998 colon it was 64.6%; in the experiment on KM12 colon, 59.5%.

`CCCCCCNC(=O)Oc1ccc(/C(=C(\C)c2ccc(Cl)cc2)c2ccc(OCCN(C)C)cc2)cc1`: the growth was 2% (active) in the experiment on SR leukemia; -11.6% (active) with RPMI-8226 leukemia; 84.8% in the experiment on OVCAR-8 ovarian; 78.1% in the experiment on OVCAR-5 ovarian; 74.5% with OVCAR-4 ovarian; 94.4% with SK-OV-3 ovarian. The growth is 44.7% with IGROV1 ovarian; 66.4% in the experiment on OVCAR-3 ovarian; 80.6% in the experiment with HS 578T breast; 62.9% in the experiment on NCI/ADR-RES ovarian; 54.8% in the experiment with T-47D breast; 77.4% in the experiment on BT-549 breast. For the same compound, the growth with MDA-MB-435 melanoma was 85.3%; in the experiment with SW-620 colon it was 21.3%; in the experiment on MCF7 breast it was 10.8%; with HCT-116 colon, 18.7%; with HCC-2998 colon, 71.4%; in the experiment on KM12 colon, 83.1%.

Take `O=C(/C=C1\C=CN(CCCCF)c2ccccc21)n1ccc2ccccc21`: the growth was 107% with SR leukemia; 102% in the experiment with RPMI-8226 leukemia; 106% in the experiment on OVCAR-8 ovarian; 99.2% with OVCAR-5 ovarian; 85.4% in the experiment on OVCAR-4 ovarian; 95.9% in the experiment with SK-OV-3 ovarian. Besides, the growth in the experiment with IGROV1 ovarian was 74.9%; in the experiment on OVCAR-3 ovarian, 126%; with HS 578T breast it was 119%; in the experiment on NCI/ADR-RES ovarian, 108%; with T-47D breast, 91%; with BT-549 breast it was 114%. Besides, the growth in the experiment on MDA-MB-435 melanoma was 106%; with SW-620 colon, 105%; in the experiment on MCF7 breast, 91.8%; in the experiment with HCT-116 colon it was 105%; with HCC-2998 colon, 106%; in the experiment on KM12 colon it was 112%.

As for `CC[C@H](C)[C@H]1NC(=O)[C@@H]([C@H](O)C(C)C)NC(=O)[C@@H](C)N(C)C(=O)[C@H](C)N(C)C(=O)[C@H](CC(C)C)NC(=O)[C@H](CC(C)C)N(C)C(=O)[C@H](C)N(C)C1=O`, the growth in the experiment on SR leukemia is 5.76% (active); in the experiment on RPMI-8226 leukemia it was -13.8% (active); in the experiment with OVCAR-8 ovarian, 4.14% (active); in the experiment on OVCAR-5 ovarian, 6.87% (active); in the experiment with OVCAR-4 ovarian, 8.31% (active); in the experiment with SK-OV-3 ovarian, -9.12% (active). Also, the growth in the experiment with IGROV1 ovarian was 10.5%; in the experiment with OVCAR-3 ovarian, 6.47% (active); with HS 578T breast, 5.82% (active); with NCI/ADR-RES ovarian, 11.4%; in the experiment with T-47D breast, -6.92% (active); in the experiment on BT-549 breast it was -4.47% (active). Also, the growth was 5.17% (active) in the experiment on MDA-MB-435 melanoma; 5.6% (active) with SW-620 colon; 1.66% (active) in the experiment on MCF7 breast; 1.42% (active) in the experiment with HCT-116 colon; 2.12% (active) with HCC-2998 colon; 16% in the experiment on KM12 colon.

In the case of `O=[N+]([O-])c1ccc(-c2nnc(SCc3ccc(O)c4ncccc34)o2)cc1`, the growth with SR leukemia is 45%; in the experiment on RPMI-8226 leukemia it was 15%; in the experiment with OVCAR-8 ovarian it was 22%; with OVCAR-5 ovarian, 49%; with OVCAR-4 ovarian, 17.3%; in the experiment on SK-OV-3 ovarian it was 11.1%. Also, the growth is 31.7% in the experiment with IGROV1 ovarian; 8.31% (active) in the experiment with OVCAR-3 ovarian; 2.14% (active) in the experiment with HS 578T breast; 25.3% with NCI/ADR-RES ovarian; 9.66% (active) in the experiment with T-47D breast; 27.4% with BT-549 breast. Also, the growth was 19% with MDA-MB-435 melanoma; 20.5% with SW-620 colon; 6.95% (active) with MCF7 breast; 12.7% with HCT-116 colon; 28% in the experiment with HCC-2998 colon; 13.8% with KM12 colon.

Regarding `Cc1cc(O)c(=O)cc2c1C[C@H]1CC(C)(C)/C=C/C[C@]3(C)Oc4cc(=O)c(O)cc(C)c4C[C@H]3C[C@H](O)[C@@]1(C)O2`, the growth was 4.18% (active) with SR leukemia; -0.673% (active) in the experiment with RPMI-8226 leukemia; 2.98% (active) in the experiment with OVCAR-8 ovarian; 26.9% in the experiment on OVCAR-5 ovarian; 9.74% (active) in the experiment with OVCAR-4 ovarian; -14.3% (active) in the experiment on SK-OV-3 ovarian. Also, the growth with IGROV1 ovarian is 6.73% (active); in the experiment on OVCAR-3 ovarian it was 14.5%; with HS 578T breast it was 18.7%; in the experiment with NCI/ADR-RES ovarian, 1.38% (active); in the experiment on T-47D breast, -2.55% (active); with BT-549 breast, 1.87% (active). The growth in the experiment on MDA-MB-435 melanoma was 15.7%; in the experiment on SW-620 colon, 15.1%; with MCF7 breast, 7.16% (active); in the experiment on HCT-116 colon, 11.3%; in the experiment with HCC-2998 colon, 30.8%; with KM12 colon, 23.6%.

For the compound `O=C(CCCCCCN1CC(=O)N2[C@@H](c3ccccc3)c3[nH]c4ccccc4c3C[C@H]2C1=O)NO`, the growth with SR leukemia was 37.2%; with RPMI-8226 leukemia, 26.7%; with OVCAR-8 ovarian, 39.6%; in the experiment with OVCAR-5 ovarian it was 58%; with OVCAR-4 ovarian, 65.6%; in the experiment on SK-OV-3 ovarian it was 70.1%. Moreover, the growth with IGROV1 ovarian was 60.6%; with OVCAR-3 ovarian, 55.5%; in the experiment on HS 578T breast, 68.8%; with NCI/ADR-RES ovarian, 77.9%; in the experiment with T-47D breast it was 25.7%; in the experiment with BT-549 breast it was 91.5%. Moreover, the growth was 46.1% in the experiment with MDA-MB-435 melanoma; 38.7% with SW-620 colon; 47.1% with MCF7 breast; 20.9% in the experiment with HCT-116 colon; 85.8% with HCC-2998 colon; 65.2% in the experiment with KM12 colon.

Regarding `COc1ccc([C@H]2c3[nH]c4ccccc4c3C[C@@H]3C(=O)N(C4CCN(Cc5ccccc5)CC4)CC(=O)N23)c(OC)c1`, the growth in the experiment with SR leukemia is 29.9%; with RPMI-8226 leukemia, 52.9%; in the experiment on OVCAR-8 ovarian it was 88.7%; in the experiment on OVCAR-5 ovarian it was 90%; in the experiment on OVCAR-4 ovarian, 82.7%; in the experiment on SK-OV-3 ovarian, 93%. Further, the growth is 50.6% in the experiment on IGROV1 ovarian; 80.4% in the experiment with OVCAR-3 ovarian; 82.3% in the experiment on HS 578T breast; 68.3% in the experiment with NCI/ADR-RES ovarian; 82.8% in the experiment on T-47D breast; 86.1% with BT-549 breast. Also, the growth in the experiment on MDA-MB-435 melanoma is 83.3%; with SW-620 colon, 79.9%; with MCF7 breast it was 51.7%; in the experiment on HCT-116 colon it was 56.8%; with HCC-2998 colon it was 78.1%; in the experiment with KM12 colon it was 79.6%.
